In PubChem BioAssay (NCATS):
Values joined by “and” are separate entries in the source; they are usually repeats but may differ in a detail not shown here. Equal values may be shown once. Results filed as inconclusive are left out. Active and inactive are the calls of the source. Unless noted, calls come from the whole dose curve; as a rule, active = well fitted curve in the direction sought with a large enough effect; inconclusive = small, poorly fitted or top-dose-only effect, or another doubt; inactive = no such curve, though single readings can be large; an effect the other way counts as inactive or inconclusive.

What was measured:
[1] = qHTS assay for small molecule disruptors of the mitochondrial membrane potential - 1 hr assay (AID 651754; calls by dose curve; note: % is set by controls: 0 for no effect and ±100 for the full control effect; nearly all actives have a fitted effect of over 35% in size)
Outline: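 Loss of mitochondrial potential shifts the cationic dye from red mitochondrial aggregates to green cytoplasmic monomers. Cells (HepG2) are treated with compound for 1 hr before a 30 min dye incubation at 37C.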

[2] = qHTS assay for small molecule disruptors of the mitochondrial membrane potential - 5 hr assay (AID 651755; calls by dose curve; note: % is set by controls: 0 for no effect and ±100 for the full control effect; nearly all actives have a fitted effect of over 40% in size)
Outline: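 Read-out: ratiometric Mito-MPS fluorescence, green monomer (ex 490/em 535) vs red mitochondrial aggregate (ex 540/em 590). HepG2 cells treated 5 hr at 37C before 30 min dye loading.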

[3] = biological target: Tumor necrosis factor (Homo sapiens) (UniProt P01375); assay: qHTS assay to identify small molecules that stimulate Tumor Necrosis Factor-alpha (TNF-alpha) secretion (AID 651757; active = well fitted curve in the direction sought with a large enough effect in the signal ratio; the % refers to the signal ratio; note: 0% is about no effect)
Tumor necrosis factor (Homo sapiens), sequence (P01375 whole entry, looked up): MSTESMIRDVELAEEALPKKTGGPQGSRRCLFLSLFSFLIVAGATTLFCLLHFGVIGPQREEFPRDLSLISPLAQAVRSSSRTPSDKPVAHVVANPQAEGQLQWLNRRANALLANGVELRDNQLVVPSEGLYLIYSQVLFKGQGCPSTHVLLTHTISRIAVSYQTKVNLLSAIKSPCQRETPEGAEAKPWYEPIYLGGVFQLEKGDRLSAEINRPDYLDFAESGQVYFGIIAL
Outline: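 Human monocytic THP-1 cells are plated, treated with compound and held at 37 C for 17 hrs. Labeled anti-TNF-alpha antibody mixture is then added; after 3 hr at room temperature, TR-FRET signal reports secreted TNF-alpha.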

[4] = qHTS assay for environmental chemicals that activate the Aryl hydrocarbon Receptor (AhR) signaling pathway (AID 651777); settings: 1A2-DRE human hepatoma cells, luciferase, 24 h; activation: hits give high values; note: % of control where 0% means no effect; nearly all actives have a fitted effect of over 15% in size
Outline: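 Concentration–response screening used 1,200 1A2-DRE cells per well, 24 hr compound exposure (37 C, 5% CO2), and One-Glo luminescence as the AhR-driven CYP1A2 reporter signal.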

[5] = biological target: Nuclear receptor ROR-gamma (Homo sapiens) (UniProt P51449); assay: qHTS assay for small molecule antagonists of the retinoid-related orphan receptor gamma (ROR-gamma) signaling pathway (AID 651802);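 note: CHO cells with doxycycline-induced ROR-gamma expression; series mostly up to about 92 µM; % is set by controls: 0 for no effect and ±100 for the full control effect; nearly all actives have a fitted effect of over 60% in size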
Nuclear receptor ROR-gamma (Homo sapiens), sequence (P51449 whole entry, looked up): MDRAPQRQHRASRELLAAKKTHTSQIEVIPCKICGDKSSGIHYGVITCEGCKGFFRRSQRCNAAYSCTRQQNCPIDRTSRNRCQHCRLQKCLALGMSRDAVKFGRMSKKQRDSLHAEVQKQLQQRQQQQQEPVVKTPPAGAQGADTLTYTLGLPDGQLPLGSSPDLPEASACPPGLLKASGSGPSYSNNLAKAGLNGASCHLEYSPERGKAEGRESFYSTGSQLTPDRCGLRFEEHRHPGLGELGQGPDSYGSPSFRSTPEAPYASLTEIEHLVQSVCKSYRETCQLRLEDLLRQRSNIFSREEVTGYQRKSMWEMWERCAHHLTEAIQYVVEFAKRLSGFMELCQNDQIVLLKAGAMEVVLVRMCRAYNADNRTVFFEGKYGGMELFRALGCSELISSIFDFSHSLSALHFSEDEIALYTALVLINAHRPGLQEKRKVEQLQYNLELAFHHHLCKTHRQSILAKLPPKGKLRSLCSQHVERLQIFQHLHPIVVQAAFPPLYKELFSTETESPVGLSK
Outline: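 Steps: cells dispensed; compound or DMSO transferred by pin tool; doxycycline added to induce the ROR response element-driven luciferase; plates held 16hr at 37C; ONE-Glo added and luminescence measured.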

[6] = qHTS assay for small molecule agonists of the antioxidant response element (ARE) signaling pathway measured by Nrf2-dependant transcriptional activity (AID 720636; active = well fitted curve in the direction sought with a large enough effect in the repeat runs; an effect the other way counts as inactive or inconclusive;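 note: HepG2 cells with an ARE-driven luciferase reporter; % of control where 0% means no effect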)
Outline: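 Attachment 6 hr at 37 C, then compound versus DMSO vehicle for 16 hr in ARE-luc HepG2 cells (1% dialyzed FBS); luminescence recorded 30 min after ONE-Glo addition at room temperature.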

[7] = qHTS assay for small molecule antagonists of the retinoid-related orphan receptor gamma (ROR-gamma) signaling pathway - cell viability counter screen (AID 720652; active = well fitted curve in the direction sought with a large enough effect in the repeat runs; an effect the other way counts as inactive or inconclusive;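 note: CHO reporter cells with doxycycline-induced ROR-gamma expression; series mostly up to about 92 µM; compound exposure lasted 16 hr before ATP read; % is set by controls: 0 for no effect and ±100 for the full control effect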)
Outline: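 Steps: seed CHO cells bearing TET-inducible ROR and ROR response element-luciferase; rest 5 hr at 37 C; add compound, then doxycycline; incubate 16 hr; add CellTiter-Glo and read luminescence as ATP-based viability.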

[8] = qHTS assay for small molecule agonists of the antioxidant response element (ARE) signaling pathway measured by Nrf2-dependant transcriptional activity - cell viability counter screen (AID 720653; active = well fitted curve in the direction sought with a large enough effect in the repeat runs; an effect the other way counts as inactive or inconclusive; note: % is set by controls: 0 for no effect and ±100 for the full control effect); settings: ARE-bla HepG2 viability, CellTiter-Glo ATP luminescence, 16 h; hits give low values
Outline: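 ARE-bla HepG2 cells treated with compounds for 16 h at 37C; this counter screen measures viability as intracellular ATP by CellTiter-Glo luminescence after 30 min at room temperature.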

[9] = qHTS assay for cell viability of the p53RE-bla HCT-116 cell line (AID 743292); note: % is set by controls: 0 for no effect and ±100 for the full control effect; nearly all actives have a fitted effect of over 55% in size
Outline: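 Compound-exposed HCT-116 (p53RE-bla) cells, 4,000 per well, were kept 16 h at 37 C following a 5 h preincubation. Cell number was estimated from total ATP by CellTiter-Glo luminescence read after 30 min at room temperature.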

[10] = biological target: Nuclear receptor subfamily 1 group I member 2 (Rattus norvegicus) (UniProt Q9R1A7); assay: qHTS assay for small molecule activators of the rat pregnane X receptor (rPXR) signaling pathway (AID 651751; call rule not given here; note: 0% is about no effect); settings: rPXR reporter cells, luciferase (One-Glo), 24 h
Nuclear receptor subfamily 1 group I member 2 (Rattus norvegicus), sequence (Q9R1A7 whole entry, looked up): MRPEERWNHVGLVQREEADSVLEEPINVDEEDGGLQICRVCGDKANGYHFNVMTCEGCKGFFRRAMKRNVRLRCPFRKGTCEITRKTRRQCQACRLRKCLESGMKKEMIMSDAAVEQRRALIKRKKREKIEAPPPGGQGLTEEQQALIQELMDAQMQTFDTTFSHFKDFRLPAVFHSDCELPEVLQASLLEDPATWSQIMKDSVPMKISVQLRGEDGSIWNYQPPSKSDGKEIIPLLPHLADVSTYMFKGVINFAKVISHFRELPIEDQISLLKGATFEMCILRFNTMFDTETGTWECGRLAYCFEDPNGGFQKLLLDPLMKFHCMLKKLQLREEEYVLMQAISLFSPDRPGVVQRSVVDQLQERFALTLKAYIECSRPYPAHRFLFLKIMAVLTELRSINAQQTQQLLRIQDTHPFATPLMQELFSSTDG

[11] = biological target: Peroxisome proliferator-activated receptor alpha (Homo sapiens) (UniProt Q07869); assay: qHTS assay for small molecule agonists of the peroxisome proliferator-activated receptor alpha (PPARalpha) signaling pathway (AID 651778); settings: PathHunter PPARalpha complementation, chemiluminescence, 6 h; hits give high values; note: % of control where 0% means no effect
Peroxisome proliferator-activated receptor alpha (Homo sapiens), sequence (Q07869 whole entry, looked up, the tested form may be a part): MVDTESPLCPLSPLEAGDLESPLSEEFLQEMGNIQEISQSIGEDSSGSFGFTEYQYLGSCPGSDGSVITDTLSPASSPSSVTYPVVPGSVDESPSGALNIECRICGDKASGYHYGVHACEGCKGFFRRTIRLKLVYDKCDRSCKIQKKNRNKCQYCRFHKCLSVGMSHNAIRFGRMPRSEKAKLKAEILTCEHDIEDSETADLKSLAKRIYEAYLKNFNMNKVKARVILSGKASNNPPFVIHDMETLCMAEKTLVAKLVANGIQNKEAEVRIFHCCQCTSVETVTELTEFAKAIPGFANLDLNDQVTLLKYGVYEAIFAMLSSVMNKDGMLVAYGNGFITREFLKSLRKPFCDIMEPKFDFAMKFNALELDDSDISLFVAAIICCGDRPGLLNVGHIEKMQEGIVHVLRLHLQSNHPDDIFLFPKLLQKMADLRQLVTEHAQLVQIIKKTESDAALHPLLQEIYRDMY
Outline: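 Enzyme-fragment complementation assay in which ligand-bound PPARalpha translocates and forms an active enzyme that generates chemiluminescence. Cells were plated overnight, exposed to compound for 6 hr at 37 C, and then given detection reagent for 60 min at room temperature.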

[12] = qHTS assay for cell viability of HEK293 cells (AID 743288); settings: ATP luminescence (CellTiter-Glo), 18 h, hits give low values; note: % is set by controls: 0 for no effect and ±100 for the full control effect; nearly all actives have a fitted effect of over 50% in size
Outline: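 Steps: plate 2,000 parental HEK293 cells per well; incubate ≥5 h, 37 C; add compounds in DMSO; incubate 18 h, 37 C; add CellTiter-Glo; wait 30 min at room temperature; read luminescence.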

[13] = qHTS assay for small molecule activators of the human pregnane X receptor (PXR) signaling pathway (AID 720659; call rule not given here; note: 0% is about no effect)

CSCCC=O
inactive: Potency [1] | Potency [2] | Potency [3] | activation [4] -0.987% | Potency [5] | outcome [6] | Potency [7] | max response [8] -0.733% | Potency [9] | max response [10] 4.33%

CCOC(=O)C(C)C(C)=O (configuration not stated)
inactive: Potency [1] | Potency [2] | Potency [3] | activation [4] 0.277% | max response [11] -3.29% | outcome [6] | Potency [7] | max response [8] -7.43% | max response [12] 2.57% | Potency [9] | max response [10] 4.21% | outcome [13]

CC(=O)c1cccc([N+](=O)[O-])c1
inactive: Potency [1] | Potency [2] | Potency [3] | activation [4] 1.48% | max response [11] 0.67% | outcome [6] | Potency [7] | max response [8] 17.8% | max response [12] -8.78% | Potency [9] | max response [10] -2.86% | outcome [13]

CCOCCO
inactive: Potency [1] | Potency [2] | Potency [3] | max response [11] -5.75% | Potency [5] | outcome [6] | Potency [7] | max response [8] 10.2% | max response [12] -0.409% | Potency [9] | max response [10] -4.11% | outcome [13]

CCC1CO1 (configuration not stated)
inactive: Potency [1] | Potency [2] | Potency [3] | activation [4] 0.0109% | Potency [5] | outcome [6] | Potency [7] | max response [8] 1.19% | max response [12] 4.98% | Potency [9] | max response [10] 4.08% | outcome [13]

CC(C=O)Cc1ccc(C(C)(C)C)cc1 (configuration not stated)
inactive: Potency [1] | Potency [2] | Potency [3] | activation [4] 0.301% and -1.84% | max response [11] -2% and -1.24% | outcome [6] | Potency [7] | max response [8] -4.71% and -17.8% | max response [12] 9% and 0.62% | Potency [9] | max response [10] 2.84% and 3.47% | outcome [13]

O=C(O)c1ccc(Cl)cc1Cl
inactive: Potency [1] | Potency [2] | Potency [3] | max response [11] -5.53% | Potency [5] | outcome [6] | Potency [7] | max response [8] -0.648% | max response [12] 4.16% | Potency [9] | max response [10] 4.22% | outcome [13]

CCNc1ccccc1
inactive: Potency [1] | Potency [2] | Potency [3] | activation [4] 0.398% | max response [11] -1.14% | Potency [5] | outcome [6] | max response [8] -0.56% | max response [12] -1.34% | Potency [9] | max response [10] -2.55% | outcome [13]

CC(=O)CC(C)C
inactive: Potency [1] | Potency [2] | Potency [3] | max response [11] -2.67% | Potency [5] | outcome [6] | Potency [7] | max response [8] 4.78% | max response [12] -6.25% | Potency [9] | max response [10] -2.17% | outcome [13]

CC(=O)c1cc(C)oc1C
inactive: Potency [1] | Potency [2] | Potency [3] | activation [4] 0.74% | Potency [5] | outcome [6] | Potency [7] | max response [8] 1.5% | max response [12] -13.5% | Potency [9] | max response [10] 1.56% | outcome [13]

CNC(=O)N(c1ccccc1)c1ccccc1
inactive: Potency [1] | Potency [2] | Potency [3] | activation [4] -0.495% | max response [11] -2.12% | outcome [6] | Potency [7] | max response [12] 1.15% | Potency [9] | max response [10] 1.74% | outcome [13]

Clc1ccccn1
inactive: Potency [1] | Potency [2] | Potency [3] | max response [11] -1.35% | Potency [5] | outcome [6] | Potency [7] | max response [8] -1.74% | max response [12] -2.77% | Potency [9] | max response [10] -2.56% | outcome [13]

CC(=O)c1ccc([N+](=O)[O-])cc1
inactive: Potency [1] | Potency [2] | Potency [3] | activation [4] 0.202% | max response [11] -2.88% | outcome [6] | Potency [7] | max response [8] 19% | max response [12] 5.77% | Potency [9] | max response [10] -4.15% | outcome [13]

NS(=O)(=O)O
inactive: Potency [1] | Potency [2] | Potency [3] | activation [4] 0.965% | max response [11] -1.54% | Potency [5] | Potency [7] | max response [8] 3.57% | max response [12] 3.9% | Potency [9] | max response [10] -5.24% | outcome [13]

O=C(O)c1ccccc1[N+](=O)[O-]
inactive: Potency [1] | Potency [2] | Potency [3] | activation [4] -1.41% | Potency [5] | outcome [6] | Potency [7] | max response [8] -13.2% | max response [12] 3.94% | Potency [9] | max response [10] 0.256% | outcome [13]

NC(N)=S
inactive: Potency [1] | Potency [2] | Potency [3] | activation [4] 0.321% | max response [11] -4.91% | outcome [6] | Potency [7] | max response [8] -0.0983% | max response [12] -3.49% | Potency [9] | max response [10] -3.24% | outcome [13]

CCC(O)C(C)(C)C (configuration not stated)
inactive: Potency [1] | Potency [2] | Potency [3] | activation [4] 0.48% | max response [11] -0.805% | Potency [5] | outcome [6] | Potency [7] | Potency [9] | max response [10] 7.53% | outcome [13]

c1ccc2[nH]cnc2c1
inactive: Potency [1] | Potency [2] | Potency [3] | activation [4] 1.2% | Potency [5] | outcome [6] | Potency [7] | max response [8] -6.28% | max response [12] 3.37% | Potency [9] | max response [10] 3.1% | outcome [13]
